HSF1 inhib: HSF1 inhibition; NIH3T3-HGL HSE-luciferase, MG132-induced, luminescence 8 h; hits give low values; activity change, negative = inhibition, % at 7.5 µM (by protocol); 300,000 compounds, 0.77% hits; AID 2098;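 active = more than half of replicate wells show activity change below -50%, luminescence cut by over half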;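 note: luciferase reports HSF-1 transcriptional activity via heat shock element; 0% = median of DMSO wells and -100% = zero luminescence signal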
HIF act: HIF pathway transcriptional activation; U2OS HRE-luciferase reporter, luminescence; normalized: DMSO 0%, desferrioxamine 100%; activation, % at 7.5 µM (by protocol); 300,000 compounds, 0.32% hits;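 active = mean activation of at least 10% of the iron chelator positive control signal, with at least half of replicates also reaching 10%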
ARNT-TACC3 inh: disruptors of human ARNT/TACC3 interaction. Q9Y6A5. AlphaScreen His-ARNT PAS-B/GST-TACC3 binding, luminescence; TACC3 fragment carries E629A point mutation. inhibition, % at 9.99 µM. 390,000 compounds, 0.66% hits. AID 623870;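 active = mean inhibition of replicates at least 50% and at least half of replicates each reaching 50%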;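 note: 0% = complete ARNT plus TACC3 wells and 100% = ARNT alone without TACC3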
HSP90 refold inh: HSP90 refolding inhibition in rabbit reticulocyte lysate. AID 1789. inhibition, % at 5.6 µM. luciferase refolding luminescence, 3 h. 290,000 compounds, 0.91% hits;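 active = inhibition above the screen-wide mean plus 3 SD, computed separately per campaign, cut at about 16% in these data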;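 note: 0% = DMSO wells and 100% = 60 µM geldanamycin wells; inhibitors lower the luminescence because luciferase stays unfolded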
HSF1 activator: increases HSF-1 driven luciferase reporter signal | activation, % at 9 µM | AID 504408 | 300,000 compounds, 1.7% hits | NIH3T3-HGL HSF-1 luciferase reporter, MG132, 8 h; 100% = twice DMSO control signal;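 active = mean replicate activation of at least 50% with a set share of replicates each reaching 50%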;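 note: 0% = median of the neutral control wells and 100% = twice that signal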
HSP90 confirm: HSP90 inhibition, confirmation assay. shares compounds with HSP90 refold inh. rabbit reticulocyte lysate, luciferase refolding luminescence, 3 h. inhibition, % at 5.9 µM. 2,300 compounds, 64% hits. AID 1846; in the data active = inhibition above about 18%;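 note: 0% = vehicle wells and 100% = reference inhibitor wells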
FLuc counter: counter-screen for HSP90 inhibitors: inhibitors of firefly luciferase; purified native firefly luciferase, luminescence; shares compounds with HSP90 refold inh; inhibition, % at 5.9 µM; 2,300 compounds, 48% hits;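 active = inhibition above the mean inhibition of all tested sample wells plus 3 SD, cut at about 10% in these data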;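 note: 0% = DMSO with luciferase and 100% = wells lacking luciferase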
Target sequence (P08659 whole entry, looked up): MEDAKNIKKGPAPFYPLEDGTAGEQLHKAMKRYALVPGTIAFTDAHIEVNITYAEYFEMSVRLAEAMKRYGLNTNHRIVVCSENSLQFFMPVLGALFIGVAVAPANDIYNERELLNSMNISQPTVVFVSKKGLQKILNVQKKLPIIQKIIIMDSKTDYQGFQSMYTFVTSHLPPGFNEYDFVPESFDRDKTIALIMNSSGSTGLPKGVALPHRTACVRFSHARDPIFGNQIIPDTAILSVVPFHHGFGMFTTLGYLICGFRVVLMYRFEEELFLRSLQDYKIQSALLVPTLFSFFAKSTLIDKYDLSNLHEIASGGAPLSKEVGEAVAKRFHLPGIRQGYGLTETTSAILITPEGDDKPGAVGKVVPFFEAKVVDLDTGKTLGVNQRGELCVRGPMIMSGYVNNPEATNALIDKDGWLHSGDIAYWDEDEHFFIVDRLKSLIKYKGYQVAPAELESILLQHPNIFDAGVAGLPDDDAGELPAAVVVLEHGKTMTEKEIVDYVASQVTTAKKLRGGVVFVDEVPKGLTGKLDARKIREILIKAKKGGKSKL
* = called active by the depositor; . = no result shown; ! = not active in a repeat. Rows were chosen to be rich in hits. Some 3.1% of all compounds tested hit in one or more screens of this group.

SMILES	HSF1 inhib	HIF act	ARNT-TACC3 inh	HSP90 refold inh	HSF1 activator	HSP90 confirm	FLuc counter
Cc1ccc2nc(NC(=O)c3ccccn3)sc2c1	-5	-7	33	61*	-25	94*	88*
Cc1ccsc1/C=C1\CCc2ccccc2C1=O	-8	-4	14	31*	-14	79*	71*
CN(C)CCCN(C(=O)CCSc1ccccc1)c1nc2cc3c(cc2s1)OCO3	-14	-1	3	57*	-9	-3	-13
O=C(C1CCOCC1)N1C[C@H]2[C@@H](c3ccccc31)[C@H](CO)N2C(=O)Cc1ccccc1	.	.	1	.	.	.	.
Cc1nc([N+](=O)[O-])c(SCC(N)=O)n1Cc1ccccc1	-4	0	-3	1	16	.	.
Cc1ccc(S(=O)(=O)N[C@@H]2C=C[C@H](CC(=O)NCCN3CCCCC3)O[C@H]2CO)cc1	.	.	2	.	.	.	.
Cc1cc(C)cc(N(C(=O)c2snc(C(N)=O)c2N)C(C(=O)NCC2CCCO2)c2cccs2)c1 (stereo not drawn)	4	0	1	4	-4	.	.
Nc1nnc(CC(=O)N/N=C/c2ccc(-c3ccc(F)cc3)o2)s1	7	0	.	14	8	.	.
O=C(O)c1cc(N/N=C/c2ccc(N3CCOCC3)cc2)ccc1Cl	2	0	-4	39*	-2	83*	65*
C[C@@H]1CCCCO[C@@H](CN(C)Cc2ccccc2)[C@H](C)CN([C@@H](C)CO)C(=O)c2cc(NC(=O)Nc3ccc(F)cc3)ccc2O1	.	.	-3	.	.	.	.
O=C(O)CCS(=O)(=O)c1cccc2cccnc12	-4	0	-1	2	7	.	.
CCN(CC)CCOC(=O)c1ccc(NC(=O)CCCN2C(=O)S/C(=C/c3ccc(OC)cc3)C2=S)cc1	-46	-2	.	34*	-47	30*	-26
O=C(Nc1ccc2c(c1)C(=O)NC2=O)c1ccc(Cl)s1	15	0	-3	7	29	.	.
CCOC(=O)c1sc(NC(=O)Nc2ccccc2F)nc1C	-74*	-1	-18	37*	-80	76*	71*
CCC(=NCc1ccco1)c1c(C(F)(F)F)[nH]n(-c2nc3ccccc3s2)c1=O	2	0	-2	2	-1	.	.
O=c1c2c(nc3cc(-c4ccc(F)cc4)[nH]n13)CCCC2	3	0	-3	18*	-7	44*	29*
C[C@@H]1CCCCO[C@H](CN(C)S(=O)(=O)c2ccccc2)[C@H](C)CN([C@H](C)CO)C(=O)c2cc(NC(=O)Nc3cccc4ccccc34)ccc2O1	.	.	-10	.	.	.	.
Cc1c(C)c2ccc(OCC(=O)Nc3ccccn3)cc2oc1=O	6	-1	-1	25*	-11	64*	28*
Cc1ccc(Nc2ccc(C(=O)O)cc2N)cc1	44	1	.	20*	47	4	-20
CCOc1ccc(N)c(SSc2cc(OCC)ccc2N)c1	-10	2	11	30*	-22	41*	9.6*
C[C@H]1CCCCO[C@H](CN(C)Cc2ccc(C(F)(F)F)cc2)[C@@H](C)CN([C@@H](C)CO)C(=O)c2cc(NS(=O)(=O)c3ccccc3)ccc2O1	.	.	14	.	.	.	.
Brc1ccc(-c2nc(-c3ccccn3)no2)o1	-4	-2	11	44*	2	60*	55*
Cc1cc(C)cc(Nc2ccc(C(=O)O)cc2N)c1	1	1	4	23*	24	1	-18
CCN(CC(=O)Nc1ccc(NC(C)=O)cc1)C(=O)CSCC(=O)Nc1ccc(C)cc1	1	1	-36	.	1	.	.
O=C(c1ccc(-c2nc3ccccc3s2)o1)N1CCN(c2ccccc2O)CC1	1	1	2	4	20	.	.
SMILES	HSF1 inhib	HIF act	ARNT-TACC3 inh	HSP90 refold inh	HSF1 activator	HSP90 confirm	FLuc counter
O=C(O)c1cc(N/N=C/c2c[nH]c3ccccc23)ccc1Cl	-4	1	5	40*	-10	38*	-10
CCCCN(C(=O)c1cccc(S(=O)(=O)N2CCCCC2)c1)C1CCS(=O)(=O)C1 (stereo not drawn)	-3	-1	0	-4	2	.	.
CSc1ccccc1NC(=O)CSc1n[nH]c(C)c1[N+](=O)[O-]	-4	1	-1	2	-12	.	.
CCC(=O)N(C)/C=C1\Sc2ccccc2C1=O	-5	0	6	26*	-11	-10	-25
Cc1cc(NC(=O)COc2coc(CN3CCN(c4ccccc4)CC3)cc2=O)no1	0	0	3	.	3	.	.
Cc1cc(NC(=O)C2C3C(=O)N(CC4CCCO4)C(C(=O)NC(C)(C)C)C34C=CC2(C)O4)no1 (stereo not drawn)	-9	-3	-1	-1	-3	.	.

Compound activity (PubChem)
